Screening results from PubChem BioAssay.
Most compounds without a hit are left out; they make up all but 18% or so of the library.
IL-1B inflam inh: inhibitors of inflammasome signaling (IL-1 beta secretion); THP-1 LPS/ATP IL-1B secretion, AlphaLISA, 16 h; stronger effect = lower value; activity change, % at 57.5 µM; 360,000 tested, 4.7% active; AID 743279; in the data active means activity change below about -50%; inconclusive means mostly about -30% to -49%
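THP-1 cells pretreated 1 hr with compounds (up to 57.5 uM final), then stimulated with LPS (250 ng/mL final) plus ATP (1.25 mM final); secreted IL-1B measured by AlphaLISA after 16 hr, decreased signal indicating inhibition.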
TDP1 block: inhibitors of human tyrosyl-DNA phosphodiesterase TDP1; Q9NUW8; recombinant TDP1, AlphaScreen DNA substrate cleavage; Potency, µM (highest dose often 130 µM), for inactives: at the top dose activity change, negative = inhibition, hits mostly inhibitors; 350,000 tested, 0.28% active; further: potency means the concentration at half of the fitted maximal effect; nearly all actives have a fitted effect of over 40% in size
Target sequence (Q9NUW8 whole entry, looked up): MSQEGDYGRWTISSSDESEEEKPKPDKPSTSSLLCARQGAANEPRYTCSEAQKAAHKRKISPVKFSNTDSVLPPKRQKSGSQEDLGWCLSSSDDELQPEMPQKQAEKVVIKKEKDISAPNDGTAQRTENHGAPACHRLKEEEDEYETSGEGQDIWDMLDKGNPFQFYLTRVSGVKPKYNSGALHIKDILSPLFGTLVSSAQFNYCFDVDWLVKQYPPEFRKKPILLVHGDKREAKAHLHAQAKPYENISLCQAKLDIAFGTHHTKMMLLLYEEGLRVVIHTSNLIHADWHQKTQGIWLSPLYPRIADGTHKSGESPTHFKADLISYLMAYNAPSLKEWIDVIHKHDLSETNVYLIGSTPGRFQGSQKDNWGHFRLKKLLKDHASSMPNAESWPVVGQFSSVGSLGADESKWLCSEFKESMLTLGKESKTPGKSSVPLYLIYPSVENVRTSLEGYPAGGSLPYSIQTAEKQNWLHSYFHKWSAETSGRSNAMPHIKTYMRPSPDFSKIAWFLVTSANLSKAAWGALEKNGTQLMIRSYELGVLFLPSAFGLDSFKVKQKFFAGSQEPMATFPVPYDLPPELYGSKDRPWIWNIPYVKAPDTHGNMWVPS
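Here, a 5' biotin and 3' phosphotyrosine-FITC DNA oligonucleotide reports Tdp1 activity: intact substrate bridges AlphaScreen beads, while cleavage leaves a 3' phosphate and drops signal. All incubations at room temperature.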
TDP1 cell CPT: growth inhibition of DT40 Tdp1-/-;hTDP1 cells with camptothecin (screen for TDP1 inhibitors). chicken DT40 Tdp1-/-;hTDP1 cells + 20 nM CPT, ATP luminescence, 48 h. Potency, µM (highest dose often 46.2 µM), inactives show at the top dose activity change, negative = growth inhibition, hits mostly inhibitors. 420,000 tested, 12% active. AID 686979; further: potency means the concentration at half of the fitted maximal effect; nearly all actives have a fitted effect of over 55% in size
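Chicken DT40 Tdp1-/- cells stably complemented with human TDP1 were seeded at 400 cells/well in medium containing 20 nM camptothecin, exposed to pin-transferred compounds, and grown at 37 °C for at least 48 hr. Viability was read as ATP luminescence.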
CtBP-E1A inh: inhibitors of CtBP/E1A interaction. AlphaScreen GST-E1A/His-CtBP binding, 1536-well; stronger effect = lower value. activity change, % (concentration not given with the values). 340,000 tested, 0.49% active. AID 651724; in the data active means activity change below about -65%; inconclusive means mostly about -30% to -63%
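Steps: dispense buffer (Tris pH 8.0, NaCl 300 mM, TCEP 1 mM, BSA, Tween 20); add 5X protein mix (GST-E1A, His-CtBP, 125 nM each); pin 23 nL compound; 2 h at 37 °C, dark; add 5X beads (50 ug/mL); 1 h; read.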
TDP1 cell noCPT: qHTS for Inhibitors of human tyrosyl-DNA phosphodiesterase 1 (TDP1): qHTS in cells in absence of CPT; DT40 Tdp1-/- hTDP1 cells, no CPT, ATP luminescence, 48 h; Potency, µM (doses to about 46.2 µM), for inactives: at the top dose activity change, negative = growth inhibition, actives largely listed as inhibitors; 420,000 tested, 15% active; AID 686978, 2013; further: potency means the concentration at half of the fitted maximal effect; nearly all actives have a fitted effect of over 55% in size
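DT40 Tdp1-/-;hTDP1 cells, no CPT (DMSO vehicle only), 400 cells/well; compounds pin-transferred; ≥48 hr, 37 °C; CellTiter-Glo 30 min RT dark, luminescence read.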
Six1-Eya2 blk: inhibitors of human Six1/Eya2 interaction; Q15475+O00167; AlphaScreen GST-Six1/His-Eya2 binding, biochemical; stronger effect = lower value; activity change, % (concentration not given with the values); 360,000 tested, 0.56% active; in the data active means activity change below about -65%; inconclusive means mostly about -30% to -63%
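Homogeneous AlphaScreen proximity assay pairing GST-Six1 with His-tagged Eya2 (added as 5X mix: 250 nM and 500 nM) in 50 mM Tris pH 8.0, 300 mM NaCl, 1 mM TCEP. Glutathione donor and nickel acceptor beads; 1 h, 37 °C, dark.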
* marks the source's active call; other numbers are inactive results; ? = inconclusive; . = no result shown; [ ] = dose if it differs, or a comment. Unless noted, the call rests on the fitted dose curve; in most records, active means well fitted curve in the direction sought with a large enough effect; inconclusive means small, poorly fitted or top-dose-only effect, or another doubt; inactive means no such curve, though single readings can be large; an effect the other way counts as inactive or inconclusive. On the % scale 0 is the no-effect control and ±100 the full control effect.

SMILES	IL-1B inflam inh	TDP1 block	TDP1 cell CPT	CtBP-E1A inh	TDP1 cell noCPT	Six1-Eya2 blk
COc1ccc2cc3cc(C(=O)NCCN4CCN(c5ccccc5F)CC4)oc3nc2c1	-18.1	0.0%	?	-22.1	16.4µM*	-26.2
CCOc1cc(/C=N/Nc2nc3ccccc3[nH]2)cc(Br)c1OCC(=O)N(C)C	-92.4*	6.1%	10.3µM*	-17.3	13µM*	?
OC(CNCc1ccccc1)c1ccccc1 (stereo not drawn)	9.3	-2.9%	-17.5%	6.1	-16.5%	-11.5
COc1ccc(-c2noc(C3CCCN(S(=O)(=O)c4ccc(C)c(Cl)c4)C3)n2)cc1OC (stereo not drawn)	2.2	0.0%	?	0.0	20.6µM*	0.5
COc1ccc(OC)c(-c2nn(-c3ccccc3)cc2C(=O)NCC(c2ccco2)N2CCCC2)c1 (stereo not drawn)	-19.7	1.2%	?	.	20.6µM*	-16.1
CCC1=NN2C(=N)/C(=C\c3ccc(OCCOc4ccc(NC(C)=O)cc4)cc3)C(=O)N=C2S1	1.6	.	9.4%	-4.4	-6.4%	-3.9
COc1ccc(/C=C2\SC(=NCc3ccccc3)N(Cc3ccccc3)C2=O)cc1OC	-23.5	-2.8%	-19.3%	-1.9	?	10.4
CCc1ccc(CCC(=O)Nc2ncc(Cc3ccccc3Cl)s2)o1	-0.9	0.6%	5.17µM*	12.2	5.8µM*	10.4
C=CC[C@@H](CC(=O)N[C@H](CO)Cc1ccccc1)C(=O)N[C@@H](COC(=O)[C@H](CC=C)CC(=O)OC(C)(C)C)Cc1ccccc1	-17.4	-0.5%	20.6µM*	.	23.1µM*	0.8
C/C(=N\NC(=O)c1c(Cl)c(C)nn1C)c1cccc(NC(=O)COc2ccc(Cl)cc2)c1	-12.2	6.5%	?	10.0	16.4µM*	1.1
CCOC(=O)N/N=C(\C)c1ccc(Oc2ncccn2)cc1	-12.8	.	?	.	-12.3%	0.2
CCC/C=C(\CCC)C(NC(=O)c1ccccc1)c1ccccc1 (stereo not drawn)	.	7.5%	.	.	.	.
NNC(=O)CSc1cccc2cccnc12	-26.9	-2.5%	4.5%	9.4	3.1%	-6.5
CSc1nc(NC(C)(C)C)nc(Oc2ccc(=O)[nH]n2)n1	7.1	-1.1%	-5.3%	1.0	0.0%	-2.4
O=C(NNS(=O)(=O)c1ccccc1[N+](=O)[O-])c1cccc(Cl)c1	4.1	1.3%	-14.1%	-4.3	-7.2%	2.8
CC(C)CNS(=O)(=O)c1ccc(OCC(=O)NCc2ccco2)cc1	-2.1	0.0%	18.6%	-2.9	-19.7%	-2.2
Cc1ccc(-n2c(=O)c3c(cnn3C)n(Cc3ccc(Cl)cc3)c2=O)cc1	.	8.8%	-10.4%	.	?	.
COc1ccc(/C=N/Nc2ccccn2)cc1OC	-14.8	7.0%	?	-5.6	16.4µM*	-6.3
COC(=O)C1=CC(C(=O)c2cccs2)=NN(c2ccc(OC)cc2)C1C(=O)OC (stereo not drawn)	-69.1*	11.4%	?	?	?	?
CCc1cccc(NC(=O)Cn2c(=O)n(CCc3ccc(OC)c(OC)c3)c(=O)c3ccccc32)c1	.	2.5%	-19.1%	.	-4.6%	.
CC1CCN(C(=O)CCCC(=O)N2CCC(C)CC2)CC1	9.7	3.3%	-13.1%	1.3	6.6%	3.1
C#CCNC(=O)C1=C[C@H](c2ccc(Br)cc2)[C@@H](CCCO)[C@H](OCC)O1	12.9	1.3%	?	3.1	13µM*	-0.1
O=C(N/N=C/c1ccccc1[N+](=O)[O-])C(=O)N1CCCC1	-12.2	9.6%	4.2%	-17.5	-13.4%	12.6
Cc1ccc(C(=O)/C=C/c2ccc(-c3ccc(C)cc3)o2)cc1	-13.8	3.5%	5.17µM*	18.7	5.17µM*	18.8
O=C(OCC(=O)N1CCC(Cc2ccccc2)CC1)c1ccccc1NCCO	-4.8	-13.2%[0.505 µM]	?	2.7	?	9.2
SMILES	IL-1B inflam inh	TDP1 block	TDP1 cell CPT	CtBP-E1A inh	TDP1 cell noCPT	Six1-Eya2 blk
Cc1ccc(C2(c3noc(CN4CCOCC4)n3)CCCC2)cc1	-22.6	2.7%	20.2%	.	-1.8%	0.1
Cc1ccc(NC(=O)CN(C)C(=O)c2ccc(OCc3cn4ccccc4n3)cc2)cc1	31.7	2.5%	?	-1.4	-21.5%	-3.2
COc1cccc(/C=C(\C#N)c2nc3ccc(C)cc3[nH]2)c1	.	?	18.4µM*	.	18.4µM*	.
CNc1cncc(-c2cc(OC)c(OC)c(OC)c2)n1	-19.6	.	?	-5.1	?	-5.2
CC(=O)Nc1cc(-c2ccccc2N(C)C)cn2c(-c3ccccc3)cnc12	5.8	.	16.4µM*	-25.1	23.1µM*	-24.0
Cc1csc(NC(=O)CSc2ccc(-c3ccccn3)nn2)n1	191.6	2.6%	?	.	25.9µM*	-85.9*
COc1ccc2[nH]c(=O)c(CN(Cc3ccco3)C(c3nnnn3Cc3ccccc3)C(C)C)cc2c1 (stereo not drawn)	-10.1	3.3%	18.4µM*	-3.3	20.6µM*	-14.8
COc1cc(CNc2ccc3[nH]c(=O)[nH]c3c2)cc(Br)c1OCc1ccccc1F	-60.2*	-2.6%	10.3µM*	-4.4	20.6µM*	-6.6
Cc1ccc2nc(N(CCN(C)C)C(=O)/C=C/c3cccs3)sc2c1	?	-1.1%	?	-7.1	16.4µM*	0.5
COc1ccc2c(c1)NC(c1cccnc1)=NC(c1ccc(F)cc1)=N2	.	7.0%	14.6µM*	.	9.2µM*	.
COc1ccccc1OCCCn1c(C)c(C#N)c2ccccc21	-10.7	0.0%	20.6µM*	9.5	25.9µM*	5.6
Cc1ccc(C(=O)C[n+]2cccc3cc(C)ccc32)cc1	-7.8	2.3%	11.6µM*	-7.3	14.6µM*	-4.0
CCC(=O)N1CCN(c2nc3ccc(Br)cc3s2)CC1	-19.0	6.0%	?	.	18.4µM*	4.1
CCCC(=O)Nc1cc(OC)c(C(=O)OC)cc1Cl	0.0	-5.5%	25.4%	1.9	1.3%	-0.4
CNc1snc(C)c1C(=O)OCC(=O)c1ccc(Cl)cc1	16.3	-4.2%	13µM*	.	9.2µM*	-4.7
CCOc1ccc(NC(=S)N2CCC(NC(=O)c3ccco3)CC2)cc1	16.4	-0.4%	-0.9%	9.4	-4.4%	-2.1
CCc1cccc(C)c1NC(=O)CSc1nnc(Cc2csc(C)n2)o1	5.8	-4.6%	-13.7%	-1.7	-25.5%	11.7
CCc1nc2ccc(C(=O)NCCCn3ccnc3)cn2c1N(C)Cc1cccs1	-24.0	.	?	-7.7	?	-4.3
COc1ccc(NC(=O)c2cc(-c3cc(Cl)ccc3OC)n[nH]2)c(OC)c1	?	.	23.1µM*	13.8	?	6.8
Cc1c(CCOC(=O)c2ccc(N3CCOCC3)c([N+](=O)[O-])c2)sc[n+]1CC#N	-101.5*	1.9%	4.61µM*	-26.9	2.59µM*	-13.1
